Shown is part of a subset that was picked to be rich in hits.
Pf Dd2 growth – qHTS Primary assay for Inhibitors of Plasmodium falciparum Dd2 growth in vitro | 120,000 tested, 4.3% active | P. falciparum Dd2 growth, SYBR Green, 72 h | AID 1347417, 2020 | Potency, µM (highest dose often 28.9 µM), actives largely listed as inhibitors; active means well fitted inhibition curve with a large enough effect; further: nearly all actives have a fitted effect of over 65% in size
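Readout: SYBR Green fluorescence, 485 nm excitation, 535 nm emission, after ~16 h lysis at 37C. Before that, Dd2-infected red cells (2.5% hematocrit) grew 72 h with compound, 29 uM top final concentration.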
Numbers stand for hits; 0 = inactive; [ ] = remark or other dose.

SMILES | Pf Dd2 growth
CN(C)C(=O)CN1C(=O)CO[C@H](c2ccc(NC(=O)c3ccc(F)c(Cl)c3)cc2)[C@H]1CO | 0
O=C1NCCCCCCN(C(=O)Nc2ccccc2)[C@H]2C[C@H](c3nc(-c4cccnc4)no3)C[C@@H]12 | 0
Cc1cccc(-c2ocnc2C(=O)N2C[C@@H](Oc3ccccc3)C[C@H]2C(=O)N2CCCC2)c1 | 0
CCCc1nc(C(=O)NCC(C)Cn2nc(C)cc2C(F)(F)F)cs1 (configuration not stated) | 0
O=C(Nc1ccc(F)cc1F)N1CCOC[C@H](Oc2ccc(C(F)(F)F)cc2)C1 | 0
COC[C@@H]1CN(C(=O)c2ccc3c(c2)OCO3)C[C@H]1c1ccccn1 | 0
O=C(Nc1cccc(C(F)(F)F)c1)Nc1ccc2snnc2c1 | 1.1µM
CCCCCC(=O)N1CC[C@@H](CC(=O)NC2CC2)[C@@H](CC)C1 | 0
Cc1ccccc1NC(=O)CSc1nc2ccc(NC(=O)c3cccs3)cc2s1 | 0
CC(=O)N1CC2(CCN(C(=O)c3ccc(Cl)cc3)CC2)Cc2ccccc21 | 0
CCOC(=O)c1c(Nc2cccc(C)c2)nnc(-c2ccccc2)c1-c1ccccc1 | 0
Cc1ccc(C(=O)N2C[C@@H](F)C[C@H]2C(=O)N2CCCCC2)cc1F | 0
COc1ccccc1CCNC(=O)C1CC(c2ccc(F)c(C)c2)CN(C(=O)C2CC2)C1 (configuration not stated) | 0
O=C1CCCCCN1C1CCN(Cc2ccc(OC(F)(F)F)cc2)CC1 | 0
COc1cc2c(cc1OC)C(CNC(=O)C1CCCC1)N(C(=O)NC(C)C)CC2 (configuration not stated) | 0
COc1ccc(CNC[C@H]2O[C@H](Cc3cc(COc4ccccc4)on3)CC[C@@H]2O)cc1 | 4µM
CC#CCn1cc2c3c(cccc31)[C@H](CC(C)C)N[C@H](C(=O)NCc1ccc(OC)cc1)C2 | 0
CNc1ccc(C)cc1C(=O)N1CCC2(CCCN(C)CC2)CC1 | 10µM
CCc1ccc(N2C(=O)CSC23C(=O)N(Cc2ccc(C)cc2)c2ccccc23)cc1 (configuration not stated) | 0
COc1ccc(-c2noc([C@@H]3C[C@H](NS(=O)(=O)c4ccccc4)CN3C)n2)cc1 | 0
COc1ccc(C(=O)c2cn(Cc3cccc(C)c3)c3cc4c(cc3c2=O)OCO4)cc1 | 0
O=C(N[C@@H]1CN(C(=O)Nc2ccc(OC(F)(F)F)cc2)CCC[C@H]1O)c1ccc(OCCN2CCOCC2)cc1 | 0
O=c1c2sc3ccccc3c2n(Cc2cccc(C(F)(F)F)c2)c(=O)n1Cc1ccccc1 | 0
CN1CC(=O)N(c2ccccc2)Cc2c(NC3CCC3)ncnc21 | 0
CCCCNc1ccc(-c2nc(-c3ccco3)no2)cc1[N+](=O)[O-] | 0
SMILES | Pf Dd2 growth
CCc1c(C)cc(C(=O)N[C@@H]2[C@@H](Cc3ccccc3)[C@H]3OCC[C@@H]23)c(=O)n1C | 0
COCc1nnc(NC(=O)C2c3ccccc3C(=O)N(CC(C)C)C23CCCC3)s1 (configuration not stated) | 5.6µM
CSc1ncc(CN2CCCN(S(=O)(=O)N3CCCC3)CC2)cn1 | 0
COCCCNC(=O)C(NC(=O)c1cccc(C)c1)C1CCN(C(=O)c2ccccc2)CC1 (configuration not stated) | 0
Cn1cc(C(=O)N2C[C@@H](COCC3CC3)[C@H](c3ccccn3)C2)cn1 | 0
COc1ccc(C(CC(=O)N2CCN(C)CC2)c2ccccc2)cc1 (configuration not stated) | 0
CC(=O)N1CCC([C@@H]2CN(C(=O)COc3ccccc3)C[C@H]2CO)CC1 | 0
CCOc1ccc(NC(=O)C(CC)n2c(=O)c(-c3ccccc3NC(C)=O)nc3ccccc32)cc1 (configuration not stated) | 0
O=C(NC1CC(=O)N(CCc2ccc(F)cc2)C1)C1CCCCC1 (configuration not stated) | 0
COc1cccc(C(=O)N2CCC(N3C[C@H](O)C[C@H]3C(=O)NC3CC3)CC2)c1 | 0
COc1ccc(-c2cn3c(n2)sc2cc(C(=O)NC4CCCCC4)ccc23)cc1 | 0
CC(=O)C1=C(c2ccc(Cl)c(Cl)c2)N(C(C)=O)n2c(C)nnc2S1 | 2.8µM
Cc1cc(C(=O)N2CCCC(CCc3c(F)cccc3F)C2)no1 (configuration not stated) | 0
Cc1ccc2c(C)c(C(=O)NCC(c3ccc(Cl)cc3)N3CCOCC3)oc2c1 (configuration not stated) | 0
O=C(Nc1ccccc1)N(Cc1ccc2c(c1)OCO2)C1CCN(Cc2ccccc2)CC1 | 0
COc1cccc(NC(=O)c2ccc3c(c2)C(O)CCCCCN3C)c1 (configuration not stated) | 0
COCCN1C(=O)c2ccccc2C(C(=O)Nc2nncs2)C12CCCCC2 (configuration not stated) | 0
CC(=O)N1CC2(CCN(CC3CC3)C2)Cc2ccccc21 (configuration not stated) | 0
CNC(=O)[C@@H]1C[C@H](n2cc(CN(C)C(=O)Nc3ccc(C)c(C)c3)nn2)CN1 | 0
Fc1ccccc1N1CCN(c2ncc3c(n2)CCN(Cc2cc(Br)cs2)C3)CC1 | 0
O[C@@H]1C[C@@H](c2nc(-c3ccc(C(F)(F)F)cc3)no2)N(Cc2cccc(OC(F)(F)F)c2)C1 | 0
Cc1ccc(S(=O)(=O)N2C[C@@H](C(N)=O)[C@H](C3CCN(C)CC3)C2)cc1Cl | 0
COCC1CN(C(C)=O)CC12CCN(S(=O)(=O)c1ccc(F)c(C)c1)CC2 (configuration not stated) | 0
Cc1ccc(NC(=O)Cn2cnc3c(oc4ccccc43)c2=O)cc1 | 0[0.594 µM]
CCN1CCN(c2cc(C)c3cc(NC(=O)c4cc(OC)cc(OC)c4)ccc3n2)CC1 | 0.4µM
SMILES | Pf Dd2 growth
CCc1ccc(-n2c(=O)c3cccnc3n2CC(=O)Nc2cc(F)ccc2F)cc1 | 5µM
CN1[C@@H](CCC(=O)N2CCc3ccccc32)CNC(=O)[C@@H]2[C@H]1CCN2Cc1ccc(O)cc1 | 0
CNC(=O)[C@@H](C1CC1)N1CCC[C@H]1C(=O)NCC(C)C | 0
COc1cc(O)ccc1-c1nc2ccc(Br)cn2c1Nc1ccccc1C | 6.3µM
CC(C)c1noc(-c2cccn3c(CNC(=O)Cc4ccccc4Cl)nnc23)n1 | 0
CC(C)(C)OC(=O)N1CCC(c2c(C(=O)N3CCN(c4ccc(Cl)cc4)CC3)cnn2-c2ccc(F)cc2F)CC1 | 11µM
Clc1cccc(-c2ccc(CNc3ncncn3)o2)c1 | 0
CN(Cc1ccccc1)C(=O)[C@@H]1Cc2nc[nH]c2CN1C | 0
c1cc(-c2noc([C@@H]3CCCN3C3CCC3)n2)cc(N2CCOCC2)n1 | 0
CCOC(=O)C[C@@H]1C[C@@H](C(C)C)[C@H](CNS(=O)(=O)c2ccc(OC)cc2)C=C1C | 0
CS(=O)(=O)N1CCC(CC(=O)NC2CCCCC2)C1 (configuration not stated) | 0
CC(C)c1ccc(C2N=C(N)Nc3nc4ccccc4n32)cc1 (configuration not stated) | 3.2µM
Cc1ccc(NC(=O)C(=O)NCC(c2cccnc2)N2CCN(Cc3ccccc3)CC2)cc1C (configuration not stated) | 5.6µM
COCCOC1CN(C2CCN(C(=O)Nc3ccccc3F)CC2)C12CCCCC2 (configuration not stated) | 0
Cc1ccc(C2(O)CCN(C(=O)C(=O)c3cccnc3)CC2)nc1 | 0
Cc1ccc(-c2cc(C(=O)O)n(C)c2)cc1 | 0
CCCCn1c(SCC(=O)NCc2ccc(C)cc2)nc2c(sc3ccccc32)c1=O | 0
CC(=O)N1CCC2(CC1)CC(c1ccccc1)=NO2 | 0
COc1cccc(CN2CCCC3(CCN(S(=O)(=O)N(C)C)C3)C2=O)c1 (configuration not stated) | 0
COc1ccccc1-c1cc2nc(C)c(CCC(=O)Nc3cc(C)ccc3C)c(C)n2n1 | 0

Screening data (PubChem BioAssay)
